# Source: PubChem BioAssay (Tox21)
# Unmarked numbers belong to inactive results. Inconclusive results are not listed. Entries that show only a call come without a potency. Active and inactive are the calls of the source. Calls come from the whole dose curve; as a rule, active = well fitted curve in the direction sought with a large enough effect in the repeat runs; inconclusive = weak or mixed curves; inactive = no such curve, though single readings can be large; an effect the other way counts as inactive or inconclusive.
# Columns and labels:
# [1] = A CellTox Green Cytotoxicity Assay to monitor cytotoxicity in HEK293 cells - 40 hour (AID 1224871); note: nearly all actives have a fitted effect of over 45% in size; note: potency is the fitted concentration of half-maximal effect
# Method in brief: (§1)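 Tox21 screen in HEK293: membrane-impermeant cyanine dye fluoresces on binding dead-cell DNA; compound pinned 5 h post-seeding, plates held at 37 C, signal read repeatedly through 40 h.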
# [2] = qHTS RealTime-Glo MT Cell Viability Assay in HepG2 cells - 8 hour (AID 1224873); note: nearly all actives have a fitted effect of over 55% in size; note: potency is the fitted concentration of half-maximal effect
# Method in brief: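 HepG2 cells mixed with RealTime-Glo MT reagents (NanoLuc plus cell-permeant prosubstrate) were seeded at 600 cells/well, incubated 5 h at 37 C/5% CO2, then pinned with compounds in DMSO; nonlytic luminescence tracked viability during 40 h treatment.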
# [3] = A CellTox Green Cytotoxicity Assay to monitor cytotoxicity in HEK293 cells - 24 hour (AID 1224875); note: nearly all actives have a fitted effect of over 45% in size; note: potency is the fitted concentration of half-maximal effect; for activity change: series mostly up to about 77 µM
# Method in brief: as §1
# [4] = A CellTox Green Cytotoxicity Assay to monitor cytotoxicity in HepG2 cells - 16 hour (AID 1224876); note: nearly all actives have a fitted effect of over 45% in size; note: potency is the fitted concentration of half-maximal effect
# Method in brief: (§2)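 Measurements at 0, 8, 16, 24, 32 and 40 h of treatment captured CellTox Green fluorescence in HepG2 cells that had been co-plated with reagent and preincubated 5 h at 37 C/5% CO2.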
# [5] = A CellTox Green Cytotoxicity Assay to monitor cytotoxicity in HepG2 cells - 40 hour (AID 1224879); note: nearly all actives have a fitted effect of over 40% in size; note: potency is the fitted concentration of half-maximal effect
# Method in brief: as §2
# [6] = qHTS RealTime-Glo MT Cell Viability Assay in HEK293 cells - 0 hour (AID 1224880); note: top concentration of the series differs between compounds; nearly all actives have a fitted effect of over 45% in size
# Method in brief: (§3)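 HEK293 + NanoLuc + prosubstrate, 600 cells/well; 5 h, 37 C/5% CO2; compound 23 nL in DMSO by pintool; 37 C; luminescence read at 0, 8, 16, 24, 32 and 40 h time points.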
# [7] = A CellTox Green Cytotoxicity Assay to monitor cytotoxicity in HEK293 cells - 32 hour (AID 1224881); note: nearly all actives have a fitted effect of over 40% in size; note: potency is the fitted concentration of half-maximal effect
# Method in brief: as §1
# [8] = A CellTox Green Cytotoxicity Assay to monitor cytotoxicity in HepG2 cells - 0 hour (AID 1224882); note: nearly all actives have a fitted effect of over 35% in size
# Method in brief: as §2
# [9] = A CellTox Green Cytotoxicity Assay to monitor cytotoxicity in HepG2 cells - 32 hour (AID 1224883); note: nearly all actives have a fitted effect of over 50% in size; note: potency is the fitted concentration of half-maximal effect
# Method in brief: as §2
# [10] = qHTS RealTime-Glo MT Cell Viability Assay in HepG2 cells - 16 hour (AID 1224885); note: nearly all actives have a fitted effect of over 50% in size; note: potency is the fitted concentration of half-maximal effect
# Method in brief: (§4)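 HepG2 cells were seeded at 600 cells/well together with NanoLuc luciferase and a cell-permeant prosubstrate, preincubated 5 h at 37 C/5% CO2, then pin-dosed with compounds in DMSO. Nonlytic luminescence from viable cells was read at each time point.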
# [11] = qHTS RealTime-Glo MT Cell Viability Assay in HEK293 cells - 8 hour (AID 1224887); note: nearly all actives have a fitted effect of over 50% in size; note: potency is the fitted concentration of half-maximal effect; for activity change, negative = cytotoxicity: top concentration of the series differs between compounds
# Method in brief: as §3
# [12] = A CellTox Green Cytotoxicity Assay to monitor cytotoxicity in HEK293 cells - 16 hour (AID 1224888); note: nearly all actives have a fitted effect of over 35% in size; note: potency is the fitted concentration of half-maximal effect
# Method in brief: as §1
# [13] = qHTS RealTime-Glo MT Cell Viability Assay in HepG2 cells - 0 hour (AID 1224889); note: nearly all actives have a fitted effect of over 50% in size
# Method in brief: as §4
# [14] = A CellTox Green Cytotoxicity Assay to monitor cytotoxicity in HepG2 cells - 8 hour (AID 1224890); note: nearly all actives have a fitted effect of over 45% in size; note: potency is the fitted concentration of half-maximal effect
# Method in brief: as §2
# [15] = qHTS RealTime-Glo MT Cell Viability Assay in HepG2 cells - 32 hour (AID 1224877); note: nearly all actives have a fitted effect of over 55% in size; note: potency is the fitted concentration of half-maximal effect
# Method in brief: as §4
# [16] = A CellTox Green Cytotoxicity Assay to monitor cytotoxicity in HepG2 cells - 24 hour (AID 1224878); note: nearly all actives have a fitted effect of over 45% in size
# Method in brief: as §2
# [17] = qHTS RealTime-Glo MT Cell Viability Assay in HEK293 cells - 16 hour (AID 1224872)
# Method in brief: (§5)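 HEK293 cells were seeded at 600 cells/well together with NanoLuc luciferase and cell-permeant prosubstrate, preincubated 5 h at 37 C/5% CO2, then given compound in DMSO by pintool. Luminescence from viable-cell prosubstrate reduction was read repeatedly over 40 h.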
# [18] = qHTS RealTime-Glo MT Cell Viability Assay in HEK293 cells - 40 hour (AID 1224874); settings: RealTime-Glo luminescence; max response: active compounds read low; note: nearly all actives have a fitted effect of over 50% in size; note: potency is the fitted concentration of half-maximal effect
# Method in brief: as §3
# [19] = A CellTox Green Cytotoxicity Assay to monitor cytotoxicity in HEK293 cells - 8 hour (AID 1224884); note: nearly all actives have a fitted effect of over 35% in size
# Method in brief: as §1
# [20] = qHTS RealTime-Glo MT Cell Viability Assay in HEK293 cells - 24 hour (AID 1224886); note: nearly all actives have a fitted effect of over 50% in size; note: potency is the fitted concentration of half-maximal effect; for activity change, negative = cytotoxicity: top concentration of the series differs between compounds
# Method in brief: as §5
smiles,measurement,setting,value
Nc1ccc(C(=O)Nc2ccccc2N)cc1,Potency,[1],inactive
same,Potency,[2],inactive
same,Potency,[3],inactive
same,Potency,[4],inactive
same,Potency,[5],5.35 µM (active)
same,Potency,[6],inactive
same,Potency,[7],inactive
same,Potency,[8],inactive
same,Potency,[9],7.56 µM (active)
same,Potency,[10],inactive
same,Potency,[11],inactive
same,Potency,[12],inactive
same,Potency,[13],inactive
same,Potency,[14],inactive
CC(C)(C)c1cc(CO)cc(C(C)(C)C)c1O,Potency,[1],inactive
same,Potency,[2],inactive
same,Potency,[3],inactive
same,Potency,[4],inactive
same,Potency,[15],inactive
same,Potency,[16],inactive
same,Potency,[5],inactive
same,Potency,[7],inactive
same,Potency,[8],inactive
same,Potency,[9],inactive
same,Potency,[10],inactive
same,Potency,[12],inactive
same,Potency,[13],inactive
COc1ccc(C(C)=O)cc1,Potency,[17],inactive
same,Potency,[2],inactive
same,max response,[18],21.1%
same,Potency,[3],inactive
same,Potency,[4],inactive
same,Potency,[15],inactive
same,Potency,[16],inactive
same,Potency,[5],inactive
same,Potency,[6],inactive
same,Potency,[7],inactive
same,Potency,[8],inactive
same,Potency,[9],inactive
same,Potency,[19],inactive
same,Potency,[10],inactive
same,Potency,[20],inactive
same,Potency,[11],inactive
same,Potency,[12],inactive
same,Potency,[13],inactive
same,Potency,[14],inactive
Cc1cc(C)c(S(=O)(=O)O)cc1N=Nc1cc(S(=O)(=O)O)c2ccccc2c1O,Potency,[1],inactive
same,Potency,[2],inactive
same,Potency,[3],inactive
same,Potency,[4],inactive
same,Potency,[16],inactive
same,Potency,[5],inactive
same,Potency,[7],inactive
same,Potency,[8],inactive
same,Potency,[9],inactive
same,Potency,[19],inactive
same,Potency,[10],inactive
same,Potency,[12],inactive
same,Potency,[13],inactive
same,Potency,[14],inactive
CC(=O)c1c(C)c([N+](=O)[O-])c(C(C)(C)C)c([N+](=O)[O-])c1C,Potency,[1],inactive
same,Potency,[2],inactive
same,max response,[18],-9.27%
same,Potency,[3],inactive
same,Potency,[4],inactive
same,Potency,[15],inactive
same,Potency,[5],inactive
same,Potency,[6],inactive
same,Potency,[7],inactive
same,Potency,[8],inactive
same,Potency,[9],inactive
same,Potency,[19],inactive
same,Potency,[10],inactive
same,Potency,[20],inactive
same,Potency,[11],inactive
same,Potency,[12],inactive
same,Potency,[13],inactive
same,Potency,[14],inactive
CC(C)(C)c1ccc(S)cc1,Potency,[17],inactive
same,Potency,[2],inactive
same,max response,[18],-0.358%
same,Potency,[3],inactive
same,Potency,[4],inactive
same,Potency,[15],inactive
same,Potency,[16],inactive
same,Potency,[5],inactive
same,Potency,[6],inactive
same,Potency,[7],inactive
same,Potency,[8],inactive
same,Potency,[9],inactive
same,Potency,[19],inactive
same,Potency,[20],inactive
same,Potency,[11],inactive
same,Potency,[12],inactive
same,Potency,[13],inactive
same,Potency,[14],inactive
CCCCCCCCCO,Potency,[17],inactive
same,Potency,[2],inactive
same,max response,[18],18.9%
same,Potency,[3],inactive
same,Potency,[4],inactive
same,Potency,[15],inactive
same,Potency,[16],inactive
same,Potency,[5],inactive
same,Potency,[7],inactive
same,Potency,[8],inactive
same,Potency,[9],inactive
same,Potency,[10],inactive
same,Potency,[20],inactive
same,Potency,[11],inactive
same,Potency,[12],inactive
same,Potency,[13],inactive
same,Potency,[14],inactive
O=C1[C@H](CC[C@H](O)c2ccc(F)cc2)[C@@H](c2ccc(O)cc2)N1c1ccc(F)cc1,Potency,[1],inactive
same,Potency,[2],inactive
same,Potency,[18],19 µM (active)
same,Potency,[3],inactive
same,Potency,[4],inactive
same,Potency,[15],inactive
same,Potency,[16],inactive
same,Potency,[5],inactive
same,Potency,[7],inactive
same,Potency,[8],inactive
same,Potency,[9],inactive
same,Potency,[19],inactive
same,Potency,[10],inactive
same,Potency,[20],23.9 µM (active)
same,Potency,[12],inactive
same,Potency,[13],inactive
same,Potency,[14],inactive
CCCCCCCCCCCCCCCCCBr,"activity change, negative = cytotoxicity",[17],-1.86% [at 15.8 µM]
same,"viability change, negative = cytotoxic",[2],-6.16% [at 15.8 µM]
same,max response,[18],3.16%
same,activity change,[3],"-8.25% [at 15.8 µM, active compounds read high]"
same,cytotoxicity increase,[4],-9.75% [at 15.8 µM]
same,"activity change, negative = cytotoxic",[15],4.28% [at 15.8 µM]
same,cytotoxicity increase,[5],-11.7% [at 15.8 µM]
same,"activity change, negative = cytotoxicity",[6],-0.712% [at 15.8 µM]
same,cytotoxicity increase,[7],-9.33% [at 15.8 µM]
same,cytotoxicity,[8],-6.85% [at 15.8 µM]
same,cytotoxicity increase,[9],-10.1% [at 15.8 µM]
same,cytotoxicity increase,[19],-3.41% [at 15.8 µM]
same,"activity change, negative = cytotoxic",[10],-3.91% [at 15.8 µM]
same,"activity change, negative = cytotoxicity",[20],-0.166% [at 15.8 µM]
same,"activity change, negative = cytotoxicity",[11],2.84% [at 15.8 µM]
same,activity change,[12],"-5.91% [at 15.8 µM, active compounds read high]"
same,"activity change, negative = cytotoxicity",[13],-6.2% [at 15.8 µM]
CCCCCCCCCC=O,Potency,[17],inactive
same,Potency,[2],inactive
same,max response,[18],7.4%
same,Potency,[3],inactive
same,Potency,[4],inactive
same,Potency,[16],inactive
same,Potency,[5],inactive
same,Potency,[6],inactive
same,Potency,[7],inactive
same,Potency,[8],inactive
same,Potency,[9],inactive
same,Potency,[19],inactive
same,Potency,[10],inactive
same,Potency,[20],inactive
same,Potency,[11],inactive
same,Potency,[12],inactive
same,Potency,[13],inactive
CCN(CC)C(C)=O,Potency,[17],inactive
same,Potency,[2],inactive
same,max response,[18],1.69%
same,Potency,[3],inactive
same,Potency,[4],inactive
same,Potency,[15],inactive
same,Potency,[16],inactive
same,Potency,[5],inactive
same,Potency,[6],inactive
same,Potency,[7],inactive
same,Potency,[8],inactive
same,Potency,[9],inactive
same,Potency,[19],inactive
same,Potency,[20],inactive
same,Potency,[11],inactive
same,Potency,[12],inactive
same,Potency,[13],inactive
same,Potency,[14],inactive
NC(N)=NN=C(/C=C/c1ccc([N+](=O)[O-])o1)/C=C/c1ccc([N+](=O)[O-])o1,Potency,[1],8.49 µM (active)
same,Potency,[2],4.25 µM (active)
same,Potency,[18],0.848 µM (active)
same,Potency,[3],10.7 µM (active)
same,Potency,[4],3.79 µM (active)
same,Potency,[15],1.51 µM (active)
same,Potency,[5],1.69 µM (active)
same,Potency,[6],inactive
same,Potency,[7],8.49 µM (active)
same,Potency,[8],inactive
same,Potency,[9],2.39 µM (active)
same,Potency,[10],2.13 µM (active)
same,Potency,[11],6.01 µM (active)
same,Potency,[12],9.52 µM (active)
same,Potency,[13],inactive
same,Potency,[14],9.52 µM (active)
CC(C)(C)C(=O)OCOP(=O)(COCCn1cnc2c(N)ncnc21)OCOC(=O)C(C)(C)C,Potency,[1],inactive
same,Potency,[2],inactive
same,Potency,[18],0.848 µM (active)
same,Potency,[3],inactive
same,Potency,[4],inactive
same,Potency,[5],inactive
same,Potency,[6],inactive
same,Potency,[7],inactive
same,Potency,[8],inactive
same,Potency,[9],inactive
same,Potency,[19],inactive
same,Potency,[12],inactive
same,Potency,[13],inactive
same,Potency,[14],inactive
